Five compounds from PubChem BioAssay can be followed below.

For orientation: inhibition means the relative decrease from the control value, in per cent.

Inconclusive results are not listed. Activity calls are given as the source filed them.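 How the source made its calls, unless noted: active means inhibition above 54%, about 3 SD of non-fluorescent compounds; inactive means the rest.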

Assay [1] in a line: rapamycin-like changes in RPL19A-GFP expression – cell-based, S. cerevisiae, multiplex flow cytometry, primary screen (AID 1862; in the data active means percent of DMSO control GFP below about 86%;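 further: lower values mimic rapamycin by blocking the RPL19A rise seen in DMSO cells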). The following applies: S. cerevisiae RPL19A-GFP strain, flow cytometry fluorescence, 3 h; at 10 µM; stronger effect = lower value. On the technique in general: Flow cytometry measures light scatter and fluorescence of single cells or particles in a stream.
Assay [2] is described as follows: TOR pathway GLN3 branch reporter MEP2-GFP changes – S. cerevisiae, multiplex flow cytometry, primary screen (AID 1867;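 active means GFP response, as percent of the DMSO control, above the screen-wide mean plus 3 SD, about 139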;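 further: median GFP channel fluorescence of barcode-gated MEP2-GFP cells measured by flow cytometry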). Particulars: S. cerevisiae MEP2-GFP strain, 3 h, at 10 µM, stronger effect = higher value, 100% means same as DMSO wells.
A short description of assay [3]: TOR pathway RTG branch CIT2 reporter changes – S. cerevisiae, GFP fusion, multiplex flow cytometry, primary screen (AID 1870;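 active means percent response above a set limit, the screen-wide mean plus 3 SD, cut at about 130% in these data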;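 further: barcoded CIT2-GFP strain pooled with four other GFP strains with rapamycin as positive control; median GFP fluorescence per well over plate mean of DMSO wells so 100% = DMSO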). The following applies: S. cerevisiae CIT2-GFP expression, 3 h, at 10 µM, stronger effect = higher value.
Assay [4] can be described thus: TOR pathway LAP4-GFP level changes – S. cerevisiae, multiplex flow cytometry, primary screen (AID 1873;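 active means GFP signal, as percent of the solvent control, above the screen mean plus 3 SD, about 149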). The following applies: S. cerevisiae LAP4-GFP expression, 3 h, at 10 µM, stronger effect = higher value.
Assay [5] can be described thus: yeast AGP1-GFP level changes, GLN3 branch – cell-based, multiplex flow cytometry, S. cerevisiae, primary screen (AID 1887;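 active means GFP signal above the screen-wide mean plus 3 SD, that is over about 124.5% of the solvent control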;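 further: AGP1-GFP fusion strain of S. cerevisiae within a five-strain barcoded multiplex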). The following applies: 3 h, at 10 µM, stronger effect = higher value.
Assay [6] can be described thus: reduced mouse 2C T cell binding to pMHC/ICAM-1 vesicles – MLPCN validation set, flow cytometry, LFA-1/ICAM-1 modulator project, pilot screen (AID 2523;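 active means response below a set limit, under 55% cells CD8-positive and vesicle-bound, and CD8 cells' 90th-percentile brightness under 279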;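 on vesicle binding response: mean PE anti-B7-1 fluorescence of CD8+ cells relative to row control; 100% = QL9-loaded vesicles with DMSO vehicle in the same plate row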). The following applies: 2C mouse CD8+ T cells, at 7 µM, stronger effect = lower value; double positive events: measured here: CD8+/vesicle+ event percentage.
In assay [7] the target is Integrin beta-1 (Homo sapiens) + Integrin alpha-4 (Homo sapiens) (UniProt P13612+P05556). Put plainly: alpha4beta1 integrin LIBS antibody binding reduction – U937 cells, HUTS-21 mAb, flow cytometry, validation set, VLA-4 allosteric modulator project, pilot screen (AID 2674;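 active means inhibition above 50%, about 3 SD of the validation set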;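 further: antibody binding induced by the VLA-4 ligand LDV present at three times its Kd; 0% = LDV ligand with antibody and no compound and 100% = antibody without LDV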). Particulars: HUTS-21 LIBS mAb binding, at 6.7 µM, stronger effect = higher value, binding induced by LDV ligand.
Sequence of Integrin beta-1 (Homo sapiens) + Integrin alpha-4 (Homo sapiens) (P05556 whole entry, looked up): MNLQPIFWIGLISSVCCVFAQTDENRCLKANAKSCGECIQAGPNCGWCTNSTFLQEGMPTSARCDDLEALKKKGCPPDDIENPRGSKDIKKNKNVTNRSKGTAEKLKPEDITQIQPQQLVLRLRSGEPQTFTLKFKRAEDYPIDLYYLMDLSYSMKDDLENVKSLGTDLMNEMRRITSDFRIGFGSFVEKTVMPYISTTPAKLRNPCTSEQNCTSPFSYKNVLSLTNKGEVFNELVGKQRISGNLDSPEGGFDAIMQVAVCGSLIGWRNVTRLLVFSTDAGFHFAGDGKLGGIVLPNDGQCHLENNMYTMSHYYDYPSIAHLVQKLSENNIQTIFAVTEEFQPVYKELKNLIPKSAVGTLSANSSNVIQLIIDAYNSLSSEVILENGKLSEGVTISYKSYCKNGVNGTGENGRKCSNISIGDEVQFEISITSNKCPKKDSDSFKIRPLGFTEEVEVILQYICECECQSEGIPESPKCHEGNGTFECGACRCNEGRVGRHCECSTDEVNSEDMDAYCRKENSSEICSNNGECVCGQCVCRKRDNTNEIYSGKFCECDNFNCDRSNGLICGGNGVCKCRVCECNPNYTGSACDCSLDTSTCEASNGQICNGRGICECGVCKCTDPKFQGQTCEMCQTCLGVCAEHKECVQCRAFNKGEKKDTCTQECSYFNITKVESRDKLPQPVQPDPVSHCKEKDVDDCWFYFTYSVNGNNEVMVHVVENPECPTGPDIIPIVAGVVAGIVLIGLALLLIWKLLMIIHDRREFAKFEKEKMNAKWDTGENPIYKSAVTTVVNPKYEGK
Sequence of Integrin beta-1 (Homo sapiens) + Integrin alpha-4 (Homo sapiens) (P13612 whole entry, looked up): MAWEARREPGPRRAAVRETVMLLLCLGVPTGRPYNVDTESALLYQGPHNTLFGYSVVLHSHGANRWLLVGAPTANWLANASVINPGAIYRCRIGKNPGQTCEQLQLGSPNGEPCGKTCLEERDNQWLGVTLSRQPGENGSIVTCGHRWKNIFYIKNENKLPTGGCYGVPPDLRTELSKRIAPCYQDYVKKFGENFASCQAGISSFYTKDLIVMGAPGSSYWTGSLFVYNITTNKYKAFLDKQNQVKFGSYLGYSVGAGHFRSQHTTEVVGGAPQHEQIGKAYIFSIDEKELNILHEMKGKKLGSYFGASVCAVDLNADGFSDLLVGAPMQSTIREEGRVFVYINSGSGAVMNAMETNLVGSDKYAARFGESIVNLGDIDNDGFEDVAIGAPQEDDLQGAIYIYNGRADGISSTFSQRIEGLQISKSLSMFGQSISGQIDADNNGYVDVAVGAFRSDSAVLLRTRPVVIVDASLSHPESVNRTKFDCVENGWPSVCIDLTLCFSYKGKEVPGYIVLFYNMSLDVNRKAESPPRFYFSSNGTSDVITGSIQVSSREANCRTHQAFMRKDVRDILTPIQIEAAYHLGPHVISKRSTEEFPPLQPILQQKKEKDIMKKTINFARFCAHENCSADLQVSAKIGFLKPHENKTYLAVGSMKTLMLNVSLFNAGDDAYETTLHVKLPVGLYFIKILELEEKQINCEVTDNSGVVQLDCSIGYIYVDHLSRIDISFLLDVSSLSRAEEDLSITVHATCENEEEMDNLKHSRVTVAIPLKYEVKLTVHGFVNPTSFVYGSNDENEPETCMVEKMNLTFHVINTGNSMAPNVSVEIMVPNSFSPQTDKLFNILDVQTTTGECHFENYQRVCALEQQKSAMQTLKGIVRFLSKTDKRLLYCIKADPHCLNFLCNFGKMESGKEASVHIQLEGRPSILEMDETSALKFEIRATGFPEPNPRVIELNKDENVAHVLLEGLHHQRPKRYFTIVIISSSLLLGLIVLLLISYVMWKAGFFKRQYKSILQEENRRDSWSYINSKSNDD

Assay [8] is described as follows: calorie-restriction mimetic ROS inhibitors, yeast – validation compound set, pilot screen (AID 2706;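 active means superoxide response below 65% of plate, a cut near 3 SD across the whole screen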;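 further: yeast exposed to compound for one week at 30 degrees C before staining; 100% = mean of all compound wells on the same plate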). The following applies: S. cerevisiae aging, superoxide DHE fluorescence; at 10 µM; stronger effect = lower value.
Assay [9] addresses Beta-adrenergic receptor kinase 1 (Homo sapiens) (UniProt P25098). Put plainly: GRK2 binders displacing RNA aptamer, biochemical, validation, human GRK2, bead flow cytometry (AID 488806;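 active means aptamer binding inhibition above 30%, about 3 SD of noise from non-fluorescent compounds; inactive means inhibition at or below 30%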). Particulars: bead-bound GRK2, FAM-aptamer displacement, at 10 µM, stronger effect = higher value.
Assay [10] has as its target Beta-2 adrenergic receptor (Homo sapiens) (UniProt P07550). In words: agonist-induced loss of surface beta2AR – cell-based, FAP fluorogen, flow cytometry, validation set, pilot screen (AID 504459;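 active means percent response above 42, roughly 3 SD of non-fluorescent test compounds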;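 further: agonist-driven loss of surface beta2AR via internalization measured by FAP dye flow cytometry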). The following applies: Am2.2-beta2AR cells, at 10 µM, stronger effect = higher value.
For assay [11], the target named is AP-2 complex subunit beta (Homo sapiens) (UniProt P63010). In words: beta-arrestin/AP2 interaction blockers – biochemical, validation set, GST-AP2 beads, flow cytometry, pilot screen (AID 504541).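 Further: AP2 carries R879A mutation and is captured from E. coli lysate; bead-bound FITC arrestin peptide fluorescence measuring arrestin peptide binding to AP2; 0% = DMSO wells and 100% = excess unlabeled arrestin peptide control.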 The following applies: FITC arrestin peptide, at 10 µM, stronger effect = higher value, AP2 beta2 appendage fragment, R879A mutant.
Sequence of AP-2 complex subunit beta (Homo sapiens) (P63010 whole entry, looked up, the tested form may be a part, one chain of several): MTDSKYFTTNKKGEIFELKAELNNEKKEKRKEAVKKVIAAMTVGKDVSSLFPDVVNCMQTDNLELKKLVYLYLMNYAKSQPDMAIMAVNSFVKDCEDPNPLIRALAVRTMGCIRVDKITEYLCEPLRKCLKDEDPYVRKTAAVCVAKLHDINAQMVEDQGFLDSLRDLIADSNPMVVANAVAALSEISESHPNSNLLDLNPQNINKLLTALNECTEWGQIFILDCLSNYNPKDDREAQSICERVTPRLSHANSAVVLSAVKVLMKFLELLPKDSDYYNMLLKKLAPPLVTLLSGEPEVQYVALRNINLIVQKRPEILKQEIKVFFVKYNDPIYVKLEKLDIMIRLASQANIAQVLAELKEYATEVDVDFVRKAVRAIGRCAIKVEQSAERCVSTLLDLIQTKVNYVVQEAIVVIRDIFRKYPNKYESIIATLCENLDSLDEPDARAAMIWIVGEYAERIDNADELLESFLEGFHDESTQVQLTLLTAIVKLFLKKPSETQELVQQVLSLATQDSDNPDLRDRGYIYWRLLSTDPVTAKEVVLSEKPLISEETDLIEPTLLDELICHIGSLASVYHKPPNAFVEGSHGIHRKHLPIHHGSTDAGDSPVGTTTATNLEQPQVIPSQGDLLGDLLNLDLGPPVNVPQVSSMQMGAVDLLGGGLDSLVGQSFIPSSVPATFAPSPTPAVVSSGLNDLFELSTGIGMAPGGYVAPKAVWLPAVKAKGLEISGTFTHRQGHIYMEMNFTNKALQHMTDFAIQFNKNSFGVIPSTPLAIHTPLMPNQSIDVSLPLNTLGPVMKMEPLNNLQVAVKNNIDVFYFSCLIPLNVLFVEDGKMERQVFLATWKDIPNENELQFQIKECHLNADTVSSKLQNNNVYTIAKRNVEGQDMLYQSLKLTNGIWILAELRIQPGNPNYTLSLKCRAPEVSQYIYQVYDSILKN
Assay [12] is described as follows: cytosolic pH regulators acting via V-ATPase – S. cerevisiae, pHLuorin, HTS validation (AID 504600; in the data active means response above about 15%;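 further: plate controls were DMSO for no effect and reference compound for full effect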). The following applies: V-ATPase proton transport, at 10 µM, stronger effect = higher value.
In assay [13] the test system is anti-desmoglein-3 scFv antibody binding to human DSG3. Put plainly: blockers of pathogenic pemphigus antibody–desmoglein-3 binding – biochemical, validation compound set, bead-based, flow cytometry, pilot screen (AID 588368;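 active means binding below the plate cutoff, the plate median minus 3 SD, with a reading above zero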;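 further: signal is the median channel fluorescence of bead-bound GFP antibody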). The following applies: Protein G beads, DSG3-Fc, scFv-GFP binding, at 10 µM, stronger effect = lower value.
A short description of assay [14]: Nile Red efflux blockade in pump-expressing yeast – validation compound set, multiplex, phenotypic, pilot screen (AID 588506;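 active means efflux inhibition above 0.42, the validation set average plus 4 SD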;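 further: Nile Red retained in cells so higher fluorescence means more efflux inhibition; 0 = negative control wells and 1 = enniatin B 25 µM full block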). Particulars: S. cerevisiae pump-expressing triplex, Nile Red efflux flow cytometry; at 10 µM; stronger effect = higher value; the pumps come from Candida albicans.
Assay [15] has as its target ATP-binding cassette sub-family B member 6 (Homo sapiens) (UniProt Q9NP58). Put plainly: blockers of ABCB6-driven porphyrin uptake – K562-ABCB6 cells, flow cytometry, validation set, pilot screen (AID 588550;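 active means inhibition above the screen-wide mean plus 3 SD, about 51%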;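 further: 0% = DMSO wells and 100% = benzethonium chloride 70 µM positive control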). The following applies: K562-ABCB6 porphyrin accumulation, 1 h, at 10 µM, stronger effect = higher value.
Assay [16] is described as follows: AML differentiation inducers, ER-HoxA9 marrow cells – cell-based, GFP/MAC1 double positive, flow cytometry, validation set, primary screen (AID 588685;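 active means differentiation response of at least 50%, scaled between solvent and reference control, from cells with both markers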;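 further: compound exposure lasts four days before antibody staining and flow analysis; 0% = DMSO wells and 100% = 5 µM fulvestrant positive control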). The following applies: stronger effect = higher value, normalized: vehicle 0, fulvestrant 100.

Sequence of Beta-adrenergic receptor kinase 1 (Homo sapiens) (P25098 whole entry, looked up): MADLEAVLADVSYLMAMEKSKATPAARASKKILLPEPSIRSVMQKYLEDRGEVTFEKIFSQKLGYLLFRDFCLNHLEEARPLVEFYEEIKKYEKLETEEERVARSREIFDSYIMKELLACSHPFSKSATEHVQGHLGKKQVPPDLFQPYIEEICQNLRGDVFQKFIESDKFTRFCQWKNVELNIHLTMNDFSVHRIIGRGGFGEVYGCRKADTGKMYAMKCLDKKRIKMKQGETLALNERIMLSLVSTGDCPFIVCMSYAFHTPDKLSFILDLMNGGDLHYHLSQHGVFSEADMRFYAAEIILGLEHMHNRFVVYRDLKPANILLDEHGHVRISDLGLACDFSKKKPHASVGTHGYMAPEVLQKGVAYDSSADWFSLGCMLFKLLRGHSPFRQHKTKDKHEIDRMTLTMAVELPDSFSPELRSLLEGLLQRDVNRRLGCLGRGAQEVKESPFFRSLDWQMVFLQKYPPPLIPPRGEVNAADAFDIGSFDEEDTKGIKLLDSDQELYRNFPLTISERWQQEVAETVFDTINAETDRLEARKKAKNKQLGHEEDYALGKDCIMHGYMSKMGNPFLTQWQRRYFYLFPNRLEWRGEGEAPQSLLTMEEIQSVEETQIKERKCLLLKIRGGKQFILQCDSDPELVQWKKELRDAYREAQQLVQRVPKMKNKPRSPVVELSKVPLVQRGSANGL
Sequence of Beta-2 adrenergic receptor (Homo sapiens) (P07550 whole entry, looked up): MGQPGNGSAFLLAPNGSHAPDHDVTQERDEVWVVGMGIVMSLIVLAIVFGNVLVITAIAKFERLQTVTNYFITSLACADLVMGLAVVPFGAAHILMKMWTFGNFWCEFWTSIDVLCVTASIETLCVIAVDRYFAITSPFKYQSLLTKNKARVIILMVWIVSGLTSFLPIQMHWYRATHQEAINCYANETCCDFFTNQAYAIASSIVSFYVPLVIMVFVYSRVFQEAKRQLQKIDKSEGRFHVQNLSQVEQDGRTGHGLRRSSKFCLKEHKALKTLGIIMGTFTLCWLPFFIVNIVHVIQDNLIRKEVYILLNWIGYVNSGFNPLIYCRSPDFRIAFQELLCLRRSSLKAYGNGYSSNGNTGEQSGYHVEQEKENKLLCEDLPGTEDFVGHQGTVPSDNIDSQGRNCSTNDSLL
Sequence of ATP-binding cassette sub-family B member 6 (Homo sapiens) (Q9NP58 whole entry, looked up): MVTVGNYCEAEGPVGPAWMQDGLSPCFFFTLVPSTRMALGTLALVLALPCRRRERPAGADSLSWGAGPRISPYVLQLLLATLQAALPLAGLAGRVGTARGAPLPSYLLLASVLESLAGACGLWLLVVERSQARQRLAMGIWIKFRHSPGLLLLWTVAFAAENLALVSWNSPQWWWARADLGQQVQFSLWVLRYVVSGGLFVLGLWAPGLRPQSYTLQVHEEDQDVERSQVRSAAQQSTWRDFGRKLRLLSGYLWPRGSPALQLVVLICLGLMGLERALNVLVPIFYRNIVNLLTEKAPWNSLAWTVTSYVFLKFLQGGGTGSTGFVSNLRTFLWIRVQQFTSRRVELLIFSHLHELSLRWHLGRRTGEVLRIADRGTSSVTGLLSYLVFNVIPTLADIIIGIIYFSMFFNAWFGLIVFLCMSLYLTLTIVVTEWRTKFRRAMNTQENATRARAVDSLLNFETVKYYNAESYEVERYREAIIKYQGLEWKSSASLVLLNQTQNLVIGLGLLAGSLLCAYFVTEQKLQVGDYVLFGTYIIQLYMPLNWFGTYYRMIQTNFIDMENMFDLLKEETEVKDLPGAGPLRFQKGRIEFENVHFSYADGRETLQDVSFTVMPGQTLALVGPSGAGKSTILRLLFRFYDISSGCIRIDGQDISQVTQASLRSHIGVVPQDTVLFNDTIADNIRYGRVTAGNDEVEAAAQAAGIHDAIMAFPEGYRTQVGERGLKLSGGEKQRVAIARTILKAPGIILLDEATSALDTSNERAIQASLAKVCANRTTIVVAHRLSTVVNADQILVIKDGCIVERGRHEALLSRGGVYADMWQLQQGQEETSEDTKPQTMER

Regarding `CN(C)CCCN1c2ccccc2Sc2ccc(C(F)(F)F)cc21`, the percent of DMSO control GFP in assay [1] is 99% (inactive). The results for the GFP response vs DMSO in assay [2] and in assay [4] were 106% (inactive) and 115% (inactive), respectively. In addition, the percent response of DMSO control in assay [3] was 99% (inactive). Besides, in assay [5], the GFP response, % of DMSO is 113% (inactive). In assay [6], this compound returned a double positive events of 60.5%. Moreover, the vesicle binding response in assay [6] is 196% (inactive). Besides, the figures for the inhibition in [7], in assay [11] and in [15] were 53.4% (active), 29.2% (inactive) and 6% (inactive), respectively. Further, the superoxide response (% of plate) in assay [8] is 88.6% (inactive). Besides, the aptamer binding inhibition in [9] was -7% (inactive). In addition, the results for the response in assay [10] and in assay [12] were 26.6% (inactive) and -0.19% (inactive), respectively. Moreover, in [13], the binding (% of control) is 101% (inactive). The efflux inhibition (fraction of control) in [14] is 0.25 (inactive). Further, the differentiation response in [16] is -18.8% (inactive).

In the case of `COc1ccc(-c2nc(NC(C)=O)sc2-c2ccc(OC)cc2)cc1`, the percent of DMSO control GFP in assay [1] was 104% (inactive). Besides, the GFP response vs DMSO in assay [2] was 101% (inactive); in assay [4], 92.6% (inactive). Also, the percent response of DMSO control in assay [3] was 99.7% (inactive). In addition, in assay [5], the GFP response, % of DMSO was 90.9% (inactive). In assay [6], the double positive events was determined as 65.9%. Besides, the vesicle binding response in assay [6] is 232% (inactive). Also, the inhibition in assay [7] was -2.43% (inactive); in assay [11], -11.5% (inactive); in assay [15], 0% (inactive). In addition, the superoxide response (% of plate) in assay [8] is 104% (inactive). Besides, the aptamer binding inhibition in assay [9] is 2% (inactive). For the same compound, the response in assay [10] was -22.1% (inactive); in assay [12], 0.09% (inactive). Besides, in [13], the binding (% of control) was 102% (inactive). Further, in [14], the efflux inhibition (fraction of control) was -0.29 (inactive). The differentiation response in assay [16] was 14.4% (inactive).

On to `O=C(/C=C/c1ccc(F)cc1)N1CC[C@@]2(O)CCCC[C@H]2C1`, for which, in [1], the percent of DMSO control GFP is 96.7% (inactive). Also, the GFP response vs DMSO in [2] was 112% (inactive); in assay [4] it was 125% (inactive). Also, in assay [3], the percent response of DMSO control was 89.1% (inactive). For the same compound, in [5], the GFP response, % of DMSO is 96.5% (inactive). In assay [6], this compound had a double positive events of 61.1%. For the same compound, the vesicle binding response in assay [6] was 198% (inactive). Further, the inhibition is -4.52% (inactive) in assay [7], -5.97% (inactive) in assay [11] and 7% (inactive) in [15]. Besides, the superoxide response (% of plate) in assay [8] is 98.4% (inactive). The aptamer binding inhibition in [9] was 3% (inactive). Besides, the response in assay [10] is 15.3% (inactive); in assay [12] it was 10.1% (inactive). In assay [13], the binding (% of control) is 98% (inactive). In addition, the efflux inhibition (fraction of control) in [14] is -0.13 (inactive). In assay [16], the differentiation response was -13.6% (inactive).

On to `O=C(O)Cc1ccc(O)c(F)c1`, for which the percent of DMSO control GFP in assay [1] is 91.5% (inactive). Besides, the GFP response vs DMSO in assay [2] was 135% (inactive); in assay [4], 80.9% (inactive). Moreover, the percent response of DMSO control in [3] was 101% (inactive). In [5], the GFP response, % of DMSO was 91% (inactive). The same compound had a double positive events in assay [6] of 61.7%. Moreover, the vesicle binding response in [6] is 175% (inactive). Further, the inhibition in assay [7] was -9.06% (inactive); in assay [11], 5.41% (inactive); in [15] it was 10% (inactive). For the same compound, the superoxide response (% of plate) in assay [8] is 111% (inactive). Besides, the aptamer binding inhibition in assay [9] was 4% (inactive). Moreover, the response in [10] is -7.58% (inactive); in assay [12], 1.04% (inactive). In assay [13], the binding (% of control) is 100% (inactive). For the same compound, the efflux inhibition (fraction of control) in assay [14] was 0.19 (inactive). Besides, the differentiation response in [16] is -4.09% (inactive).

On to `O=C(O)c1ccccc1Nc1cccc(C(F)(F)F)c1`, for which the percent of DMSO control GFP in [1] is 95% (inactive). Moreover, the GFP response vs DMSO in assay [2] was 103% (inactive); in [4], 93.1% (inactive). The percent response of DMSO control in [3] is 88.2% (inactive). Besides, the GFP response, % of DMSO in assay [5] is 82.4% (inactive). Also, the double positive events in assay [6] was determined as 74%. In addition, the vesicle binding response in assay [6] was 7820% (inactive). Further, the values for the inhibition in [7], in assay [11] and in assay [15] were -15.4% (inactive), -15.2% (inactive) and 112% (active), respectively. For the same compound, the superoxide response (% of plate) in assay [8] was 98.3% (inactive). The aptamer binding inhibition in assay [9] was 2% (inactive). Moreover, the response in assay [10] was -9.88% (inactive); in [12], 1.34% (inactive). For the same compound, the binding (% of control) in [13] is 98.2% (inactive). Besides, the efflux inhibition (fraction of control) in assay [14] is -0.24 (inactive). Further, in assay [16], the differentiation response is 18.4% (inactive).
